The list is not random: actives were taken first. Their share in the collection is about 21%.
RORgamma inh = qHTS for inhibitors of ROR gamma transcriptional activity; AID 2551, 2010; Potency, µM (titrated, usually from 53.6 µM), for inactives: at the highest dose activity change, negative = inhibition, most hits filed as inhibitors; 310,000 compounds, 5.4% hits; Nuclear receptor ROR-gamma (Mus musculus), P51450; Drosophila S2 Gal4-RORgamma UAS-luciferase reporter, 20 h; further: potency means the concentration at half of the fitted maximal effect; nearly all actives have a fitted effect of over 60% in size
Target sequence (P51450 whole entry, looked up, the tested form may be a part): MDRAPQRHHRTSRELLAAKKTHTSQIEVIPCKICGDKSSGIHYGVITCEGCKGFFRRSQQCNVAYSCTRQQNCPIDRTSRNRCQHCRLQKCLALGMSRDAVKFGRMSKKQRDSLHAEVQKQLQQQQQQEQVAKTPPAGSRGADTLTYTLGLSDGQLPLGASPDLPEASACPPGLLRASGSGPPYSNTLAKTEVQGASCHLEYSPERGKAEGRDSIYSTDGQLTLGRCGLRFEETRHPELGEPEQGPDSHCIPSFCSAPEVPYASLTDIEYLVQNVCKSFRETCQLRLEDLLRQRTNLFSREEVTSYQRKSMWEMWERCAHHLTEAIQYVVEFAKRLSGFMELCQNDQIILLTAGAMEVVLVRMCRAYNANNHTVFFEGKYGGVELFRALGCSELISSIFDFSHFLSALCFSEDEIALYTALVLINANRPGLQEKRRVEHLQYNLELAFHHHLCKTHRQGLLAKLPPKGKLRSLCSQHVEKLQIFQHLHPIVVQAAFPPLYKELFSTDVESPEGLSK
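A Gal4/UAS one-hybrid system in insect cells: metallothionein-promoter Gal4–ROR gamma fusion plus Photinus luciferase reporter. Copper sulfate 700 uM final, 20 hr ambient incubation, luminescent detection after 10 min with reagent.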
Gal4-VP16 FLuc = VP16 counterscreen qHTS for inhibitors of ROR gamma transcriptional activity | Drosophila S2 Gal4-VP16 UAS-luciferase, luminescence, 20 h | Potency, µM (top dose mostly 53.6 µM), inactives show at the highest dose activity, negative = inhibition, usual class: inhibitors | 310,000 compounds, 3.5% hits | AID 2546, 2010;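 further: Gal4-VP16 expression switched on by copper sulfate through the metallothionein promoter; potency means the concentration at half of the fitted maximal effect; nearly all actives have a fitted effect of over 50% in size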
IL1B secr inh = qHTS for Inhibitors of Inflammasome Signaling: IL-1-beta AlphaLISA Primary Screen | AID 743279, 2014 | 360,000 compounds, 4.7% hits | activity change, % at 57.5 µM | THP-1 LPS/ATP IL-1B secretion, AlphaLISA, 16 h; active compounds read low; in the data active means activity change below about -50%; inconclusive means mostly about -30% to -49%
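Secreted IL-1B measured by AlphaLISA bead assay after 16 h compound exposure of THP-1 cells; compounds (final up to 57.5 uM) added 1 h before LPS (250 ng/mL) and ATP (1.25 mM) stimulation; lower signal means less secretion.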
TDP1 cell CPT = qHTS for Inhibitors of human tyrosyl-DNA phosphodiesterase 1 (TDP1): qHTS in cells in presence of CPT; chicken DT40 Tdp1-/-;hTDP1 cells + 20 nM CPT, ATP luminescence, 48 h; Potency, µM (top dose mostly 46.2 µM), for inactives: at the highest dose activity change, negative = growth inhibition, hits mostly inhibitors; 420,000 compounds, 12% hits; further: potency means the concentration at half of the fitted maximal effect; nearly all actives have a fitted effect of over 55% in size
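Chicken DT40 Tdp1-/- cells complemented with human TDP1, 400 cells/well, exposed to compounds plus 20 nM camptothecin for at least 48 h at 37 C; viability read as ATP content by CellTiter-Glo luminescence.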
ELG1 DNA repair = qHTS screen for small molecules that inhibit ELG1-dependent DNA repair in human embryonic kidney (HEK293T) cells expressing luciferase-tagged ELG1 | HEK293T ELG1-luciferase reporter, luminescence, 16 h; DNA damage induced by 5-fluorouridine | Potency, µM (series often up to 46.1 µM), for the others: at the top dose activity change, negative = inhibition, actives largely listed as inhibitors | 330,000 compounds, 2.3% hits; further: potency means the concentration at half of the fitted maximal effect; nearly all actives have a fitted effect of over 55% in size
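Quantitative HTS, concentration-response format. 2,000 cells/well co-treated with 5-fluorouridine and compound, 16 hr in 5% CO2 at 37 °C; ONE-Glo luminescence read after 30 min.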
DT40 TDP1 no CPT = qHTS for Inhibitors of human tyrosyl-DNA phosphodiesterase 1 (TDP1): qHTS in cells in absence of CPT. DT40 Tdp1-/- hTDP1 cells, no CPT, ATP luminescence, 48 h. Potency, µM (doses to about 46.2 µM), for inactives: top-dose activity change, negative = growth inhibition, hits mostly inhibitors. 420,000 compounds, 15% hits; further: potency means the concentration at half of the fitted maximal effect; nearly all actives have a fitted effect of over 55% in size
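DT40 Tdp1-/-;hTDP1 cells, no CPT (DMSO vehicle only), 400 cells/well; compounds pin-transferred; ≥48 hr, 37 °C; CellTiter-Glo 30 min RT dark, luminescence read.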
* marks the source's active call; other numbers are inactive results; ? = inconclusive; . = no result shown; [ ] = dose if it differs, or a comment. Unless noted, the call rests on the fitted dose curve; in most records, active means well fitted curve in the direction sought with a large enough effect; inconclusive means small, poorly fitted or top-dose-only effect, or another doubt; inactive means no such curve, though single readings can be large; an effect the other way counts as inactive or inconclusive. On the % scale 0 is the no-effect control and ±100 the full control effect.

SMILES	RORgamma inh	Gal4-VP16 FLuc	IL1B secr inh	TDP1 cell CPT	ELG1 DNA repair	DT40 TDP1 no CPT
CCC[C@@H](CN1CCC[C@H]1CN1C(N)=NC[C@H]1CC(C)C)N1C[C@@H](Cc2ccccc2)N(CCc2ccc(Cl)c(Cl)c2)C1=N	.	.	-68.5*	20.6µM*	14.7%	?
COc1ccc(OC)c(NC(=O)c2cc3c(=O)n4ccccc4nc3n2C)c1	?	-9.4%	-1.0	-29.0%	-7.1%	-22.2%
O=c1c2ccccc2cnn1-c1nc2ccccc2[nH]1	0.447µM*	1.12µM*	26.8	4.11µM*	?	3.66µM*
O=C(COC(=O)c1ncc(Cl)c(Cl)c1Cl)Nc1cccnc1Cl	.	.	-56.0*	-12.4%	-0.2%	7.5%
COCC(C)NC(=O)c1cnn2c(C(F)F)cc(-c3ccccc3)nc12 (stereo unspecified)	.	.	.	-20.7%	.	?
Cc1ccc(NC(=O)COC(=O)c2ccc(S(=O)(=O)N3CCCC3)cc2)cc1	.	.	12.8	2.9%	10.4%	1.0%
Cc1cc(C)n(-c2nc3ccccc3c(=O)n2OCc2ccc(F)cc2)n1	?	?	8.7	?	?	?
O=C(Nc1ccc(OCc2cc(=O)n3ccsc3n2)cc1)c1ccc(F)cc1	.	.	.	3.2%	.	3.7%
CCOc1ccc(CCNC(=O)CCCc2nnc3n(CC)c(=O)c4sccc4n23)cc1OCC	.	.	.	-26.8%	.	?
CCCCC/C=C\C[C@@H](O)/C=C/C=C\CCC(=O)O	4.3%	-2.1%	.	.	.	.
CCNC(=O)CC1SC(=Nc2ccc(Cl)cc2)N(CC)C1=O (stereo unspecified)	23.6%	-9.3%	-1.4	?	12.2%	20.6µM*
CCC[C@@H](CN1CCC[C@H]1CN1C(N)=NC[C@@H]1Cc1ccccc1)N1C[C@@H](Cc2ccccc2)N(CCc2ccc(Cl)c(Cl)c2)C1=N	.	.	-53.0*	?	0.0%	?
Cc1ccc(-c2nc3cccnc3s2)cc1NS(=O)(=O)c1cccs1	32.5%	16.6%	19.1	-20.0%	19.3%	?
CCCCCn1c(=O)[nH]c2cc(C(=O)N3CCN(c4ccccc4F)CC3)ccc2c1=O	?	-15.9%	27.5	?	-18.0%	14.6µM*
CC1CCN(CC2CCN(C(=O)NCc3ccccc3)CC2)CC1	.	.	.	7.4%	.	10.1%
O=C(O)c1cccc(Nc2nc(-c3cccnc3)nc3ccccc23)c1	-25.8%	-4.8%	28.5	?	-8.1%	?
COC(=O)c1ccc(Cn2c(O)c(N=NC(N)=S)c3ccccc32)o1	1.12µM*	12.6µM*	?	?	?	?
Cc1cccc(-n2nc(C(=O)Nc3ccccc3)n3c(=O)cc(-c4ccccc4)nc23)c1	-20.9%	-3.3%	-9.4	?	-9.9%	16.4µM*
COc1cc(-c2oc3ccc(C)cc3c(=O)c2O)cc(OC)c1OC	.	.	.	5.8µM*	.	?
Cc1cccc(OC(=O)CSc2nnc(CNC(=O)c3ccccc3)o2)c1C	.	.	.	-10.5%	.	-7.7%
O=C1OC(CN(Cc2ccccc2)Cc2ccccc2)CN1N=Cc1ccc([N+](=O)[O-])o1 (stereo unspecified)	.	.	-0.6	16.4µM*	.	9.2µM*
CC(=O)Nc1ccc(NC(=O)C(C)OC(=O)CCCOc2ccc(Cl)c(C)c2)cc1 (stereo unspecified)	-37.1%	-23.9%	7.4	?	-4.1%	?
CCN(CC)c1ccc(/C=C(\C#N)c2ccccn2)cc1	6.31µM*	7.08µM*	?	2.59µM*	?	2.59µM*
O=C(Cn1c(NCCO)nc2ccccc21)Nc1ccc2c(c1)OCCCO2	.	.	2.1	-3.3%	-2.1%	-11.5%
Cc1ccc(C2CC(C(F)F)n3ncc(C(=O)Nc4c(C)nn(Cc5c(F)cccc5Cl)c4C)c3N2)cc1 (stereo unspecified)	9.6%	1.6%	-22.2	?	-10.6%	18.4µM*
SMILES	RORgamma inh	Gal4-VP16 FLuc	IL1B secr inh	TDP1 cell CPT	ELG1 DNA repair	DT40 TDP1 no CPT
N=c1n(CCN2CCCCC2)c2ccccc2n1CC(O)c1cccc(Br)c1 (stereo unspecified)	1.1%	-8.0%	-6.2	14.6µM*	-7.8%	16.4µM*
COc1cc(C(=O)Nc2nnc(CC(=O)NCc3ccccc3)s2)cc(OC)c1OC	-10.4%	4.5%	5.5	5.2%	-4.9%	-14.8%
COC1=C(Nc2ccc(OC)cc2)C(=O)C(OC)=C(Nc2ccc(OC)cc2)C1=O	.	.	-14.5	6.1%	.	-12.3%
CCCCCn1c(=O)[nH]c2cc(C(=O)N3CCN(c4ccc(OC)cc4)CC3)ccc2c1=O	.	.	.	9.2µM*	.	18.4µM*
Cc1c(Cc2ccccc2)c(=O)oc2cc(OCC(=O)N[C@@H](Cc3ccccc3)C(=O)O)ccc12	-1.6%	0.5%	-1.0	16.2%	-23.8%	-0.2%
COc1ccc(CN2C(=O)C(CC(=O)NCc3cccs3)CC(C(=O)N(C(C)C)C(C)C)=C2C)cc1 (stereo unspecified)	.	.	19.0	?	.	?
COc1cccc(-c2cn3c(n2)sc2cc(C(=O)NCCc4ccccc4)ccc23)c1	.	.	.	7.31µM*	.	7.31µM*
Cc1ccc(-c2cc(C(=O)N3CCN(C(=O)c4ccco4)CC3)[nH]n2)cc1C	20.2%	-6.0%	?	?	-0.4%	-25.7%
Cc1nc2ccc(Br)cc2c2c1CC(CBr)O2 (stereo unspecified)	22.5%	0.7%	-74.2*	16.6%	-21.1%	-21.1%
COc1ccc(NC(=O)Cc2ccccc2F)cc1S(=O)(=O)N1CCCCC1	.	.	-14.7	-3.4%	?	-4.0%
CCOc1ccc(C(=O)Nc2ccc(OCc3cc(=O)n4cccc(C)c4n3)cc2)cc1	.	.	.	8.0%	.	14.5%
CCOc1ccc(NC(=O)CC2C(=O)N(c3ccc(OC)cc3)C(=O)N2Cc2ccc(OC)cc2)cc1 (stereo unspecified)	39.0%	3.3%	-19.0	?	-1.4%	?
CCOc1ccc(-c2cn3c(n2)sc2cc(C(=O)NCCc4ccc(OC)c(OC)c4)ccc23)cc1	.	.	.	11.6µM*	.	10.3µM*
O=C(NCCc1ccccc1)C1CCN(c2ncccn2)CC1	1.3%	19.7%	5.0	?	?	-1.3%
CN(C)c1ccc(NC(=O)c2cc3c(=O)n4ccccc4nc3n2C)cc1	.	.	?	?	.	14.6µM*

Screens as filed in PubChem BioAssay.
